Test results taken from PubChem BioAssay AID1159580 (chemical genetic matrix, 2015).
Values joined by “and” are separate entries in the source; they are usually repeats but may differ in a detail not shown here. Identical values can stand only once. Screen size: about 5,500 compounds; about 2,000 (36%) were called active. Inconclusive results (about 18%) are left out. Rule as the data show it: active = normalized growth mostly below about 0.91 (no sharp cut-off); inconclusive = no clear call, values can overlap the other calls; inactive = mostly above about 0.92. The list shows a part of the results.

Assay: chemical genetic growth profiling, strain panel (AID 1159580);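 also: tested at 20 µM; growth read once vehicle control cultures reached saturation at 30 °C; 1 = growth at the plate median or of vehicle wells; lower values mean less growth of the strain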
Conditions: S. cerevisiae deletion strains, growth OD

Measured: normalized growth

CCCC(CCC)C(=O)O
inactive: locus YAL013W, strain DEP1, stronger effect = lower value 0.993 and 0.977 | locus YAL021C, strain ccr4, stronger effect = lower value 1 | locus YAL026C, strain drs2, stronger effect = lower value 1 | locus YAL030W, strain snc1, stronger effect = lower value 1.01 | locus YAL040C, strain CLN3, stronger effect = lower value 0.959 | locus YBL061C, strain skt5, stronger effect = lower value 1 | locus YBR009C, strain hhf1, stronger effect = lower value 1 | locus YBR021W, strain FUR4, stronger effect = lower value 0.953 | locus YBR023C, strain chs3, stronger effect = lower value 1.01 | locus YBR171W, strain sec66, stronger effect = lower value 1.01 | locus YBR229C, strain ROT2, stronger effect = lower value 0.992 | locus YBR231C, strain swc5, stronger effect = lower value 1.01 | locus YBR279W, strain paf1, stronger effect = lower value 1.02 | locus YCL011C, strain gbp2, stronger effect = lower value 1.01 | locus YCL016C, strain dcc1, stronger effect = lower value 1.01 | locus YCL029C, strain bik1, stronger effect = lower value 0.954 | locus YCL061C, strain MRC1 (second series), stronger effect = lower value 0.985 | locus YCL061C, strain MRC1, stronger effect = lower value 1 | locus YCL069W, strain vba3, stronger effect = lower value 1.02 | locus YCR088W, strain abp1, stronger effect = lower value 1.01 | locus YDL005C, strain med2, stronger effect = lower value 1.01 | locus YDL035C, strain GPR1, stronger effect = lower value 1 | locus YDL040C, strain nat1, stronger effect = lower value 1.01 | locus YDL074C, strain BRE1, stronger effect = lower value 1 | locus YDL101C, strain DUN1, stronger effect = lower value 1.01 | locus YDL185W, strain tfp1, stronger effect = lower value 0.964 | locus YDL192W, strain arf1, stronger effect = lower value 0.97 | locus YDR001C, strain nth1, stronger effect = lower value 1.01 | locus YDR069C, strain doa4, stronger effect = lower value 1.01 | locus YDR101C, strain arx1, stronger effect = lower value 0.963 | locus YDR137W, strain rgp1, stronger effect = lower value 0.985 | locus YDR150W, strain NUM1, stronger effect = lower value 0.981 | locus YDR159W, strain sac3, stronger effect = lower value 1.01 | locus YDR162C, strain NBP2, stronger effect = lower value 1 | locus YDR195W, strain ref2 1.02 | locus YDR297W, strain sur2, stronger effect = lower value 1 | locus YDR318W, strain mcm21, stronger effect = lower value 0.97 | locus YDR334W, strain swr1, stronger effect = lower value 1.02 | locus YDR335W, strain msn5, stronger effect = lower value 1.01 | locus YDR363W, strain ESC2, stronger effect = lower value 0.994 | locus YDR388W, stronger effect = lower value 0.967 | locus YDR392W, strain spt3, stronger effect = lower value 0.95 | locus YDR502C, strain sam2, stronger effect = lower value 0.965 | locus YEL003W, strain gim4, stronger effect = lower value 1.01 | locus YEL037C, strain rad23, stronger effect = lower value 1.01 | locus YEL061C, strain CIN8 (second series), stronger effect = lower value 1.01 | locus YEL061C, strain CIN8, stronger effect = lower value 0.994 | locus YER002W, strain NOP16, stronger effect = lower value 0.979 | locus YER015W, strain faa2, stronger effect = lower value 1.02 | locus YER016W, strain bim1, stronger effect = lower value 1 | locus YER110C, stronger effect = lower value 0.985 | locus YER111C, strain swi4, stronger effect = lower value 1.02 | locus YER155C, strain BEM2 (second series), stronger effect = lower value 0.996 | locus YER155C, strain BEM2, stronger effect = lower value 0.975 | locus YER167W, strain BCK2, stronger effect = lower value 0.986 | locus YFR010W, strain ubp6, stronger effect = lower value 1.02 | locus YGL078C, strain dbp3, stronger effect = lower value 0.963 | locus YGL086W, strain mad1, stronger effect = lower value 0.964 | locus YGL167C, strain pmr1, stronger effect = lower value 1.01 | locus YGL173C, strain kem1, stronger effect = lower value 1.01 | locus YGL227W, strain vid30, stronger effect = lower value 1.01 | locus YGL240W, strain doc1, stronger effect = lower value 1.01 | locus YGL248W, strain PDE1, stronger effect = lower value 0.998 | locus YGL253W, strain hxk2, stronger effect = lower value 1.01 | locus YGR078C, strain PAC10, stronger effect = lower value 0.989 | locus YGR135W, strain pre9, stronger effect = lower value 1 | locus YGR252W, strain gcn5, stronger effect = lower value 0.967 | locus YHR013C, strain ard1, stronger effect = lower value 1.03 | locus YHR027C, strain rpn1, stronger effect = lower value 1.03 | locus YHR030C, strain SLT2, stronger effect = lower value 0.987 and 0.951 | locus YHR079C, strain IRE1 (second series), stronger effect = lower value 0.966 | locus YHR079C, strain IRE1, stronger effect = lower value 0.951 | locus YHR094C, strain hxt1, stronger effect = lower value 0.97 | locus YHR129C, strain ARP1, stronger effect = lower value 0.994 | locus YHR142W, strain chs7, stronger effect = lower value 1.03 | locus YHR200W, strain rpn10, stronger effect = lower value 0.971 | locus YIL066C, strain RNR3, stronger effect = lower value 0.992 | locus YIL073C, strain SPO22, stronger effect = lower value 1.03 | locus YIR030C, strain dcg1, stronger effect = lower value 0.966 | locus YJL092W, strain hpr5, stronger effect = lower value 1.01 | locus YJL095W, strain BCK1 (second series), stronger effect = lower value 1.01 | locus YJL095W, strain BCK1, stronger effect = lower value 0.993 and 0.94 | locus YJL115W, strain asf1, stronger effect = lower value 1.02 | locus YJL129C, strain trk1, stronger effect = lower value 1.01 | locus YJL134W, strain LCB3, stronger effect = lower value 0.993 | locus YJL154C, strain vps35, stronger effect = lower value 1.01 | locus YJL164C, strain tpk1, stronger effect = lower value 1 | locus YJL166W, strain qcr8, stronger effect = lower value 1.01 | locus YJL168C, strain set2, stronger effect = lower value 0.986 | locus YJL187C, strain SWE1 (second series), stronger effect = lower value 0.992 | locus YJL187C, strain SWE1, stronger effect = lower value 1.01 | locus YJR043C, strain POL32, stronger effect = lower value 1.01 | locus YJR066W, strain TOR1, stronger effect = lower value 0.926 | locus YJR075W, strain HOC1, stronger effect = lower value 0.982 | locus YKL009W, strain mrt4, stronger effect = lower value 0.977 | locus YKL160W, strain elf1, stronger effect = lower value 1 | locus YKR001C, strain vps1, stronger effect = lower value 0.932 | locus YKR026C, strain gcn3, stronger effect = lower value 1.01 | locus YKR091W, strain srl3, stronger effect = lower value 1.01 | locus YLL001W, strain dnm1, stronger effect = lower value 1 | locus YLL026W, stronger effect = lower value 0.993 | locus YLL041C, strain sdh2, stronger effect = lower value 1.01 | locus YLR027C, strain aat2, stronger effect = lower value 1 | locus YLR039C, strain RIC1, stronger effect = lower value 0.97 | locus YLR058C, strain SHM2, stronger effect = lower value 0.999 | locus YLR102C, strain apc9, stronger effect = lower value 0.977 | locus YLR221C, strain rsa3, stronger effect = lower value 0.999 | locus YLR258W, strain gsy2, stronger effect = lower value 1.01 | locus YLR262C, strain YPT6 (second series), stronger effect = lower value 0.99 | locus YLR262C, strain YPT6, stronger effect = lower value 0.945 | locus YLR268W, strain sec22, stronger effect = lower value 0.961 | locus YLR320W, strain mms22, stronger effect = lower value 1.01 | locus YLR330W, strain CHS5, stronger effect = lower value 0.992 | locus YLR342W, strain FKS1 (second series), stronger effect = lower value 1.01 | locus YLR342W, strain FKS1, stronger effect = lower value 1.01 | locus YLR357W, strain rsc2, stronger effect = lower value 1.06 | locus YLR370C, strain arc18, stronger effect = lower value 1.01 | locus YLR371W, strain rom2, stronger effect = lower value 0.975 | locus YLR384C, strain iki3, stronger effect = lower value 1.01 | locus YLR418C, strain cdc73, stronger effect = lower value 0.987 | locus YML016C, strain PPZ1, stronger effect = lower value 0.992 | locus YML032C, strain rad52, stronger effect = lower value 0.98 | locus YML120C, strain ndi1, stronger effect = lower value 1 | locus YML124C, strain tub3, stronger effect = lower value 0.95 | locus YMR058W, strain fet3, stronger effect = lower value 1.01 | locus YMR078C, strain ctf18, stronger effect = lower value 0.967 | locus YMR125W, strain sto1, stronger effect = lower value 1.03 | locus YMR129W, stronger effect = lower value 1.01 | locus YMR205C, strain PFK2, stronger effect = lower value 1.02 | locus YMR223W, strain ubp8, stronger effect = lower value 0.994 | locus YMR231W, strain pep5, stronger effect = lower value 1.02 | locus YMR263W, strain SAP30, stronger effect = lower value 0.999 | locus YMR307W, strain GAS1, stronger effect = lower value 1.04 | locus YNL067W, strain RPL9B, stronger effect = lower value 0.988 | locus YNL071W, strain lat1, stronger effect = lower value 1.01 | locus YNL128W, strain TEP1, stronger effect = lower value 1 | locus YNL175C, strain NOP13, stronger effect = lower value 1 | locus YNL183C, strain NPR1, stronger effect = lower value 0.931 | locus YNL197C, strain WHI3, stronger effect = lower value 0.971 | locus YNL209W, strain ssb2, stronger effect = lower value 1.01 | locus YNL224C, strain SQS1, stronger effect = lower value 0.981 | locus YNL233W, strain BNI4, stronger effect = lower value 0.977 | locus YNL248C, strain rpa49, stronger effect = lower value 1.04 | locus YNL250W, strain rad50, stronger effect = lower value 0.937 | locus YNL271C, strain bni1, stronger effect = lower value 0.942 | locus YNL298W, strain CLA4, stronger effect = lower value 0.969 | locus YNL307C, strain MCK1, stronger effect = lower value 0.945 | locus YNL322C, strain KRE1 (second series), stronger effect = lower value 1 | locus YNL322C, strain KRE1, stronger effect = lower value 0.983 and 0.987 | locus YNR049C, strain mso1, stronger effect = lower value 1.01 | locus YNR052C, strain pop2, stronger effect = lower value 0.985 | locus YOL006C, strain TOP1, stronger effect = lower value 1.05 | locus YOL012C, strain htz1 1.46 | locus YOL147C, strain pex11, stronger effect = lower value 0.961 | locus YOR001W, strain rrp6, stronger effect = lower value 1.01 | locus YOR061W, strain CKA2, stronger effect = lower value 0.998 | locus YOR069W, strain VPS5, stronger effect = lower value 0.985 | locus YOR070C, strain gyp1, stronger effect = lower value 1.01 | locus YOR080W, strain dia2, stronger effect = lower value 1.02 | locus YOR083W, strain WHI5 (second series), stronger effect = lower value 0.985 | locus YOR083W, strain WHI5, stronger effect = lower value 0.998 | locus YOR106W, strain vam3, stronger effect = lower value 1.01 | locus YOR136W, strain idh2, stronger effect = lower value 0.968 | locus YOR144C, strain elg1, stronger effect = lower value 0.965 | locus YOR184W, strain ser1, stronger effect = lower value 0.966 | locus YOR231W, strain MKK1, stronger effect = lower value 0.935 | locus YOR265W, strain rbl2, stronger effect = lower value 1.01 | locus YOR270C, strain vph1, stronger effect = lower value 1.07 | locus YOR290C, strain snf2, stronger effect = lower value 1 | locus YOR316C, strain cot1, stronger effect = lower value 0.977 | locus YPL051W, strain arl3, stronger effect = lower value 0.999 | locus YPL055C, strain LGE1, stronger effect = lower value 1 | locus YPL078C, strain atp4, stronger effect = lower value 1.01 | locus YPL106C, strain sse1, stronger effect = lower value 1.01 | locus YPL240C, strain hsp82, stronger effect = lower value 1.02 | locus YPL256C, strain CLN2, stronger effect = lower value 0.882 | locus YPR119W, strain clb2, stronger effect = lower value 0.976 | locus YPR163C, strain tif3, stronger effect = lower value 0.959 | locus YPR167C, strain met16, stronger effect = lower value 0.973 | strain wtn01, stronger effect = lower value 0.954
active: locus YIL125W, strain kgd1, stronger effect = lower value 0.92 | locus YKL068W, stronger effect = lower value 0.91 | locus YKL085W, strain MDH1 (second series), stronger effect = lower value 0.918 | locus YKL085W, strain MDH1, stronger effect = lower value 0.918 | locus YLR113W, strain HOG1, stronger effect = lower value 0.853 | locus YPR141C, strain kar3, stronger effect = lower value 0.871
